TDP-43 yeast inh: TDP-43 toxicity inhibition in yeast; 1.8% of 410,000 active; TDP-43 expressing yeast growth rescue, BacTiter-Glo, 24 h; Potency, µM (titrated, usually from 46.1 µM), for inactives: at the highest dose growth rescue (activation), hits mostly activators; AID 652104; further: potency means the concentration at half of the fitted maximal effect; % of control where 0% means no effect; nearly all actives have a fitted effect of over 50% in size
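Growth rescue of TDP-43-toxic yeast measured as ATP luminescence (BacTiter-Glo). Cells grown to mid-log in raffinose, induced in galactose at OD600=0.02, exposed to compound 24 hr at 30 deg C.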
pAkt inh: Akt phosphorylation inhibition. Neuro2A IGF-stimulated pAkt S473 HTRF, 20 min; stronger effect = lower value. activity change, % for hits at 50 µM. 0.32% of 360,000 active; in the data active means activity change below about -80%; inconclusive means mostly about -51% to -80%; further: on the % scale 0 is the no-effect control and ±100 the full control effect
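Single-point screen (50 µM final compound) in Neuro2A cells stimulated 20 min with 6 nM IGF at 37 deg C. After lysis, Ser473-phosphorylated Akt read by HTRF (ex 330 nm, em 615/665 nm) as the 665/615 ratio.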
Abeta rescue: compounds reversing amyloid beta toxicity in yeast; yeast expressing A-beta42, growth rescue, OD600, 48 h; response scale: 0% DMSO, 100% iron-clioquinol control; Potency, µM (titrated, usually from 46.1 µM), usual class: activators; 0.063% of 410,000 active; further: potency means the concentration at half of the fitted maximal effect; nearly all actives have a fitted effect of over 55% in size
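Growth rescue measured by 600 nm absorbance after 48 h yeast culture at 30 C with compound. Values normalized between DMSO and an equimolar ferric chloride plus clioquinol control.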
aSyn rescue: rescues yeast growth from alpha-synuclein toxicity; AID 652106; Potency, µM (doses to about 46.1 µM), for the others: at the top dose growth rescue (activation), most hits filed as activators; 0.14% of 370,000 active; Yeast expressing alpha-synuclein, growth rescue, BacTiter-Glo, 24 h; further: potency means the concentration at half of the fitted maximal effect; % of control where 0% means no effect; nearly all actives have a fitted effect of over 65% in size
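Galactose-induced alpha-syn yeast (OD600=0.02, raffinose-pregrown) + pinned cpd, 24 hr, 30 deg C; growth by BacTiter-Glo luminescence. Growth restoration scores as activation.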
FUS yeast rescue: FUS proteinopathy suppression in yeast; S. cerevisiae FUS-expressing, growth rescue, OD600, 24 h; Potency, µM (titrated, usually from 76.6 µM), hits mostly activators; 0.24% of 390,000 active; AID 1347120;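 further: potency means the concentration at half of the fitted maximal effect; plate controls were DMSO vehicle for no effect and reference control for full effect; nearly all actives have a fitted effect of over 55% in size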
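S. cerevisiae expressing FUS from galactose induction served as the toxicity model. Growth after 24hr at 30C, read as absorbance at 600 nm, indicates suppression of toxicity; compounds dosed at several concentrations.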
Active calls of the source: *; i = inactive; ? = inconclusive; / = no result given; [ ] = another dose, or the depositor's remark. A selection: hits, their analogues and other compounds. The true share with any hit is near 2.3%. Unless noted, the call rests on the fitted dose curve; in most records, active means well fitted curve in the direction sought with a large enough effect; inconclusive means small, poorly fitted or top-dose-only effect, or another doubt; inactive means no such curve, though single readings can be large; an effect the other way counts as inactive or inconclusive.

SMILES	TDP-43 yeast inh	pAkt inh	Abeta rescue	aSyn rescue	FUS yeast rescue
Cc1onc(C(=O)NN)c1-c1csc(COc2ccc(Cl)cc2)n1	11.2µM*	i	i	10.7%	i
O=C(Nc1cccc(O)c1)c1ccc([N+](=O)[O-])cc1Cl	11.6%	i	i	-1.3%	i
CC(=O)/C=C\c1ccc(OC(=O)c2cccnc2)cc1	20µM*	i	i	9.2%	i
O=C1CC(N2CCN(c3ccc(Cl)c(Cl)c3)CC2)C(=O)N1 (configuration not stated)	13.3%	-119.7%*	i	1.9%	i
CCOC(=O)N1CCN(C(=O)c2ccc3nc(-c4ccccc4)c(-c4ccccc4)nc3c2)CC1	17.8µM*	i	i	3.7%	?
CCC(=O)c1ccc(OCC(=O)N(Cc2nnc(-c3ccccc3Cl)o2)C2CC2)cc1	20.6%	i	i	4.3%	i
O=[N+]([O-])c1ccc(O)c(NC(=S)Nc2ccccc2)c1	12.6µM*	i	i	-9.8%	i
Cc1ccc2nc(N3CCN(c4cccc(C(F)(F)F)c4)CC3)c3nnnn3c2c1	-2.8%	/	i	/	i
O=C(CSc1oc(-c2ccccc2)nc1S(=O)(=O)c1ccc(Cl)cc1)c1ccccc1	10.6%	/	i	/	?
COc1ccccc1NC(=O)c1c(C)nn(-c2ccccc2)c1Cl	25.1µM*	i	i	0.4%	i
CCc1nnc(NC(=S)Nc2ccccc2)s1	12.6µM*	i	?	-8.6%	i
Cc1ccc(NCc2cccn2-c2nnc(N3CCCCCC3)s2)cc1	29.6%	/	i	0.9%	i
O=C(NCc1ccc2c(c1)OCO2)c1ccc(CS(=O)(=O)c2ccc(Br)cc2)o1	15.5%	i	i	2.5%	i
Cc1ccc(S(=O)(=O)CC(O)CN2CCCC2=O)cc1 (configuration not stated)	0.8%	-116.7%*	i	-1.3%	i
O=C(COc1ccccc1F)Nc1ccc(Cl)c(-c2nc3ccccc3[nH]2)c1	35.5µM*	/	i	/	?
O=[N+]([O-])c1cc(C(F)(F)F)ccc1NCCc1c[nH]c2ccccc12	22.4µM*	i	i	4.1%	i
O=C(Nc1nc(OCCN2CCCC2=O)cnc1/C=C\c1ccccc1)c1cc2ccccc2s1	18.9%	i	i	?	39.8µM*
COc1cccc(CNC(=O)c2cc3cc(C)ccc3n2C)c1	27.0%[9.22 µM]	/	i	/	i
CCOC(=O)c1sc2ccccc2c1S(=O)(=O)N1CCN(c2cccc(C)c2)C(C)C1 (configuration not stated)	5.6%	/	i	/	i
CCOc1ccccc1NC(=S)NC(=O)c1ccco1	14.1µM*	i	?	-5.1%	i
COCc1cccc(-c2csc(C(C)(O)c3ccccc3)n2)c1 (configuration not stated)	35.5µM*	i	i	-3.6%	i
Cc1ccc(C(=O)N2CCN(c3ccccc3)CC2)cc1NC(=O)c1nsc2ccccc12	23.8%	/	i	/	i
COc1ccc(C2C(C(=O)N3CCN(c4ccccc4F)CC3)c3ccccc3C(=O)N2C)cc1 (configuration not stated)	?	-128.7%*	i	16.7%	i
CCc1ccc2oc(C(=O)N3CCN(c4ccc(OC)cc4)CC3)cc(=O)c2c1	0.0%	i	i	11.4%	i
Cc1cc(-n2c(C)nc3ccccc3c2=O)ccc1NC(=O)c1cccc([N+](=O)[O-])c1	19.8%	/	i	/	i
SMILES	TDP-43 yeast inh	pAkt inh	Abeta rescue	aSyn rescue	FUS yeast rescue
CCc1ccc(NC(=O)CSc2nnc(-c3ccc(N)cc3)n2C)cc1	/	/	/	-0.9%	/
CCOc1ccc(NS(=O)(=O)c2ccc(C(=O)N(C)Cc3cccc(OC)c3OC)cc2)cc1	-12.6%	i	i	0.1%	22.4µM*
CCN(C(=O)c1cn(CC(C)C)c(=O)c2cc(OC)c(OC)cc12)c1cc(OC)ccc1OC	-14.8%	/	i	/	i
COc1ccc(CN2CCC(CNC(=O)NC3CCCC3)CC2)cc1	/	/	/	/	i
Cc1oc2c(c1C(=O)O)C(=O)c1ccccc1C2=O	-44.9%	i	i	9.0%	i
Cc1nc(Cl)c(C(=O)NC(=O)NCc2ccccc2)c(C)c1Cl	14.1µM*	i	i	20.8%	i
CN(/N=C/c1ccc(O)cc1O)c1ncc(C(F)(F)F)cc1Cl	35.5µM*	i	?	-35.8%	i
COc1ccc2c(C)cc(SCn3nnc4ccccc4c3=O)nc2c1	7.5%	i	i	3.55µM*	i
CCN(CC)C(=O)C1CCCN(C/C(C)=C/c2ccccc2)C1 (configuration not stated)	-22.3%	i	i	-2.1%	i
CC(=O)c1ccc(NC(=O)c2c(C)nn(-c3ccccc3)c2Cl)cc1	11.2µM*	i	i	8.0%	i
COc1cc(/C=C/c2nc(-c3ccccc3O)n[nH]2)cc(OC)c1OC	15.8µM*	i	i	12.8%	/
Cc1ccc(-c2nc(C3CCCN(S(=O)(=O)c4ccc(C)c(C)c4)C3)no2)cc1 (configuration not stated)	/	/	/	/	i
CCc1ccccc1NC(=O)Cn1c(=O)n(-c2ccc(C)c(C)c2)c(=O)c2oc3ccccc3c21	-8.7%	/	i	/	i
O=C1c2cccnc2C(=O)N1CO	20.4%	i	i	9.1%	i
CCC(C)(C)NC(=O)C1CCN(S(=O)(=O)c2ccc3c(c2)CCCN3C(C)=O)CC1	6.3%	/	?	/	i
C=CCn1c(SCc2ccc3nonc3c2)nnc1-c1cccs1	17.8µM*	i	i	11.5%	i
CCCS(=O)(=O)N1CCCC(C(=O)NC(C)c2ccc3c(c2)OCCO3)C1 (configuration not stated)	-7.4%	-114.3%*	i	2.1%	i
CCC(C)(O)c1[nH]c2ccc(C(F)(F)F)cc2c1C (configuration not stated)	17.8µM*	i	14.1µM*	0.1%	i
COc1cccc(CN(C)C(=O)c2ccc(NS(=O)(=O)c3ccc4[nH]c(=O)[nH]c4c3)cc2)c1OC	-4.3%	i	i	2.2%	/
CCOc1ccc(NCc2nnc(SCc3ccc(Cl)cc3)n2-c2ccccc2)cc1	25.1µM*	i	i	?	/
O=C(NC1=NCCS1)c1cc(-c2cccc(Br)c2)nc2ccccc12	22.4µM*	i	i	-23.8%	/
S=C1NCN(Cc2cccnc2)CN1Cc1ccccc1	8.5%	i	i	1.8%	i
CCOc1cccc(NC(=O)C2CC(=O)N(C)C(=Nc3cccc(OC)c3)S2)c1 (configuration not stated)	35.5µM*	/	i	/	?
